PubChem BioAssay AID463173 (ICCB-Longwood Screening Facility, Harvard Medical School, 2010)
Among all 52,000 compounds or so, about 4,300 (8.3%) were called active. The entries come from a sample that favours actives as a whole. Unmarked numbers belong to inactive results. No stated cut-off is given here; in the data, active means survival mostly below about 52% (no sharp cut-off); inactive means mostly above about 56%.

tested on: DeltatarO mutant; assay: growth inhibition of S. aureus wild type versus tarO mutant, primary screen, teichoic acid synthesis inhibitors, RN4220, OD600 (AID 463173); conditions: OD600, 18 h, active compounds read low, screened at 18.75 µg/mL (by protocol)

| Structure (SMILES) | survival |
| --- | --- |
| CC1CN(C(=O)N2CCC(C(=O)NC3CCCCCC3)CC2)c2cc(Cl)ccc2O1 (configuration not stated) | 61% |
| CC(=O)NC(Cc1cccc(C)c1)C(=O)NC1CCN(c2nc(C)cc(C)c2C#N)CC1 (configuration not stated) | 97% |
| Cc1cccc(-c2noc(-c3ccc(N4CCCC4)c([N+](=O)[O-])c3)n2)c1 | 82% |
| Cc1ccn2c(Nc3c(C)cccc3C)c(-c3ccc(Cl)s3)nc2c1 | 37% (active) |
| CCN(CC)C(=O)CSc1nnc(Cc2ccccc2)n1CC | 50% |
| Nc1ccc2nc(CN3CCOCC3)[nH]c2c1 | 88% |
| CCOc1cc(C(=O)Nc2ccc3nc(N4CCN(C)CC4)cc(C)c3c2)cc(OCC)c1OCC | 137% |
| CCc1ccc(N2CC(c3nc4ccccc4n3Cc3ccccc3C)CC2=O)cc1 (configuration not stated) | 52% (active) |
| COc1cccc(-n2c(-c3ccc(C)cc3)cc3c2CC(C)(C)CC3=O)c1 | 18% (active) |
| O=C(CCC1N=C2c3ccccc3N=C(SCC(=O)Nc3ccc(F)cc3)N2C1=O)NCc1cccs1 (configuration not stated) | 87% |
| CCc1ccc(C2c3c(oc4ccc(F)cc4c3=O)C(=O)N2CCc2ccc(OC)cc2)cc1 (configuration not stated) | 94% |
| CCCS(=O)(=O)NCCc1sc2nc(-c3ccc(F)cc3)nn2c1C | 76% |
| COC(=O)C1=NNC2(c3ccc(C)cc3)C(=O)N(c3ccc(C)cc3)C(=O)C12 (configuration not stated) | 107% |
| Cc1ccc(NC(=O)CSc2nc(-c3ccco3)nc3cc(=O)[nH]n23)cc1C | 135% |
| CCOC(=O)c1cc(S(=O)(=O)N2CCN(c3ccccc3OC)CC2)[nH]n1 | 122% |
| CCCCNC(=O)c1cnn2c(C)c(Cc3c(F)cccc3Cl)c(C)nc12 | 135% |
| Cn1cc(C(=O)NCc2ccccc2)c(=O)c2cc(S(=O)(=O)N3CCCCCC3)ccc21 | 118% |
| Cc1ccc(S(=O)(=O)c2nc(-c3ccccc3)oc2SCC(=O)NC2CCCCC2)cc1 | 166% |
| CCCOc1ccc(CNC(=O)C2CCN(c3nc4ccccc4nc3C(F)(F)F)CC2)cc1 | 75% |
| O=C(NCCc1ccccc1)c1ccc2c(c1)CCN2S(=O)(=O)c1ccc(Br)cc1 | 67% |
| CCOc1ccccc1CNC(=O)CCCN1C(=O)COc2ccc(C)cc21 | 93% |
| Cc1ccc(NC2OC(=O)c3ccccc32)cc1 (configuration not stated) | 31% (active) |
| COc1ccc(CCNC(=O)c2ccc3c(c2)CCN3S(=O)(=O)c2ccc(Cl)cc2)cc1 | 50% |
| CCN1CCN(C(=O)c2ccc(S(=O)(=O)N(CC)CC)cc2)CC1 | 85% |
| COc1cccc(Cc2nc3ccccc3nc2SCC(=O)NCCc2ccccc2)c1 | 87% |
| CCC(C(=O)Nc1ccc(F)cc1F)n1nc(-c2ccccc2)c2c(c1=O)CCCC2 (configuration not stated) | 38% (active) |
| CCN1c2cc(C)ccc2-n2cccc2C12CCN(C(=O)Nc1cc(OC)c(OC)c(OC)c1)CC2 | 93% |
